± gives the standard deviation of the averaged measurements. The full ranking holds about 33,000 sequences; the median of “E-score (rank enrichment, -0.5 to 0.5)” is about -0.0075, and the highest 2% start at about 0.23. The entries come from a sample that favours the highest values as a whole.
Test system: WT Max(13-93) synthetic (M65Nle)
Experiment: PBM 8-mer E-score (E-score (rank enrichment, -0.5 to 0.5)); higher = stronger preferential binding
Procedure: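 Protein binding microarray (universal PBM chip covering all 10-mers in fixed probe flanks) with chemically synthesized human Max(13-93) bHLH-LZ analogs (not full-length Max) bearing noncanonical residues (hArg, Tha, Aib, Nle at 65) and aromatic Cys staples. Read-out per 8-mer (and its reverse complement): E-score (rank-based enrichment, -0.5 to 0.5) and Z-score of median probe intensity.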

Sequence | PBM 8-mer E-score
CCCCTAGA | 0.0696 ± 0.042
AATGCATA | 0.206 ± 0.12
CATGTTGC | 0.12965 ± 2.8e-05
AATGTGGC | 0.0312 ± 0.0053
AAGCGGCC | -0.276 ± 0.054
AATATTAC | 0.228 ± 0.029
ACCATATG | 0.221 ± 0.0037
CGTATACG | 0.241 ± 0.024
CATGGTTA | 0.2411 ± 0.0015
GATCAACA | -0.0789 ± 0.16
GCGGTACC | -0.176 ± 0.019
TATGACAA | 0.22 ± 0.013
CTGTCTGA | 0.00168 ± 0.0099
CTACACGA | -0.00142 ± 0.052
GAGAGGTA | -0.0899 ± 0.13
AGCCGAGG | -0.103 ± 0.058
ATTAAACA | 0.095 ± 0.031
GTCGCCGA | -0.0844 ± 0.015
AGTGCAGA | 0.0828 ± 0.16
AAACGTGT | 0.166 ± 0.05
CATATGCC | 0.118 ± 0.036
CGCGCCCA | 0.0179 ± 0.03
CGACTAAA | -0.00903 ± 0.06
GCGTGTTA | 0.242 ± 0.043
AAACACAT | 0.287 ± 0.014
AATTATGT | 0.178 ± 0.038

Sequence | PBM 8-mer E-score
CGTTACTA | 0.108 ± 0.1
ATGATAAA | 0.181 ± 0.084
CTTTCCTA | 0.0286 ± 0.077
CCGTGCTA | -0.0393 ± 0.0021
ACCGCGTG | 0.365 ± 0.056
CCCTGAAG | -0.071 ± 0.03
GATGTGTA | -0.0106 ± 0.19
AACCTAGT | -0.18 ± 0.029
ATTGAAAA | 0.254 ± 0.087
ATGTGATA | 0.259 ± 0.018
GTGCACAA | -0.0677 ± 0.047
AATCACCT | 0.115 ± 0.11
AGATAACC | 0.0122 ± 0.027
CTAGACGC | -0.0678 ± 0.01
ATAGAAAA | 0.134 ± 0.016
GATATCCC | -0.108 ± 0.023
GTCTCACA | 0.0533 ± 0.04
ATAATTTC | 0.0565 ± 0.03
CTTTTCAC | 0.241 ± 0.17
ATTTCGCG | 0.16 ± 0.065
CGCTGCAG | -0.19 ± 0.18
ACACGACC | 0.0326 ± 0.019
CCTCCCCA | 0.258 ± 0.065
ACTAAGAC | -0.0588 ± 0.021
ATCAAACA | 0.238 ± 0.041
AACGAAGA | 0.0931 ± 0.055

Sequence | PBM 8-mer E-score
AAGCACGG | 0.0974 ± 0.06
GAAGCTCA | -0.152 ± 0.13
GGCTAGAC | -0.217 ± 0.07
CAGCGCCA | -0.237 ± 0.0045
CCGTGGCA | -0.0466 ± 0.052
AAATGTAG | 0.144 ± 0.015
AAAATACA | 0.0792 ± 0.0013
GGTTTAAC | 0.0486 ± 0.048
ATTAAACG | 0.255 ± 0.023
CGTGGCTA | 0.193 ± 0.013
ACATATGC | 0.0404 ± 0.029
CTCGGCTC | -0.235 ± 0.028
AGGGTGTG | 0.0713 ± 0.066
ACGTGCCT | 0.252 ± 0.0048
CATGTATA | 0.24379 ± 0.00015
AGTGTTCC | -0.151 ± 0.007
ATGCGCCA | 0.123 ± 0.11
GATGCACA | -0.00554 ± 0.026
TACATAAA | 0.234 ± 0.02
AACACATC | -0.0183 ± 0.028
AACATACA | 0.26 ± 0.062
GACATACA | 0.162 ± 0.037
TAAACACA | 0.182 ± 0.021
AAAGGATC | -0.108 ± 0.042
ACCATGTC | 0.0659 ± 0.016
CAAACACA | 0.2434 ± 0.00028

Sequence | PBM 8-mer E-score
AACACGCA | 0.134 ± 0.0072
GTAAGTTA | 0.0737 ± 0.022
ATTTCTAC | 0.247 ± 0.043
ACTATTAA | 0.133 ± 0.0048
TCGCATCA | 0.046 ± 0.015
TGCACACA | 0.0593 ± 0.099
CTTTCCAC | 0.196 ± 0.17
TTAAATAA | 0.12 ± 0.035
TGGAGGAA | -0.0087 ± 0.04
GTCATCAA | 0.0407 ± 0.073
AAATCACA | 0.163 ± 0.043
AAACAAAC | 0.0359 ± 0.011
GCTCCTCC | -0.127 ± 0.14
CATGCTCC | 0.18 ± 0.012
AACGTGCA | 0.283 ± 0.044
ACGTGAAT | 0.239 ± 0.066
ATATGTGC | 0.181 ± 0.014
CAAAACCC | 0.138 ± 0.027
GATTAGAA | 0.131 ± 0.017
GCGTGCCA | -0.0642 ± 0.045
GTGTCATA | 0.291 ± 0.0065
CAACGTGA | 0.259 ± 0.05
ACCACATC | 0.0678 ± 0.067
ATCAATTG | 0.239 ± 0.016
GTTTTGCA | 0.108 ± 0.019
AGATGCGG | -0.0543 ± 0.14

Sequence | PBM 8-mer E-score
CCAAACTA | 0.165 ± 0.012
AAACATAG | 0.21 ± 0.031
TGTTTCAA | 0.241 ± 0.011
GTGATTTA | 0.27 ± 0.0069
ATTAACTC | 0.16 ± 0.064
AAGATATC | 0.0756 ± 0.073
ATGTGTGG | 0.148 ± 0.055
GATTAATA | 0.266 ± 0.022
AAGTGTGG | 0.0251 ± 0.043
CATTCGCG | 0.0727 ± 0.022
ACGTGCGG | 0.254 ± 0.056
ATTTATAC | 0.188 ± 0.078
TAGGCATA | 0.0815 ± 0.076
GCATGGTA | 0.185 ± 0.032
CTGTGATA | -0.0471 ± 0.032
AAATGGGC | -0.1 ± 0.011
ACCATGGT | -0.00014 ± 0.21
CGTGTGCC | 0.146 ± 0.14
CGCATTAA | -0.00629 ± 0.02
TCAACTCA | -0.088 ± 0.024
AACATAAC | 0.247 ± 0.07
CATGTGGA | 0.324 ± 0.032
ACCCGCCC | 0.0569 ± 0.092
ACGCACAG | -0.0926 ± 0.096
GATAATTA | 0.157 ± 0.17
AAAAATAA | 0.0936 ± 0.097

Sequence | PBM 8-mer E-score
CTCATGTA | 0.138 ± 0.03
AACTACAG | -0.0267 ± 0.018
ATCATGTC | 0.186 ± 0.057
ACTGTGTG | 0.0422 ± 0.088
AAACTACA | 0.219 ± 0.021
GAAAAGGC | 0.253 ± 0.15
GTATGACA | 0.245 ± 0.062
CATATACC | -0.0092 ± 0.047
TGAGATAA | 0.116 ± 0.07
GTATAAAC | 0.097 ± 0.035
CGTTCGTA | 0.0244 ± 0.0097
AATGCAAG | 0.117 ± 0.074
ATAAATAA | 0.157 ± 0.031
AAGTACAC | 0.235 ± 0.075
AATAACAT | 0.181 ± 0.049
ACATAAAG | 0.197 ± 0.04
AACATACT | 0.0867 ± 0.12
CGTGGCCA | 0.131 ± 0.084
AATGAATG | 0.2671 ± 0.0011
ACCCCGTG | 0.0605 ± 0.035
TAGGCACA | 0.0603 ± 0.0065
CATGTCCA | 0.124 ± 0.026
CAGTAACG | -0.0368 ± 0.021
ACGTGCGC | 0.279 ± 0.03
CTCCTGTC | -0.0511 ± 0.018
AAATGACA | 0.248 ± 0.04

Sequence | PBM 8-mer E-score
CACGTGGG | 0.4865 ± 0.00015
ATATAAAG | 0.138 ± 0.006
CAGATTGG | -0.114 ± 0.072
AATTATAA | 0.214 ± 0.072
AAGTGAGT | 0.0792 ± 0.0081
ATAACCGA | -0.0219 ± 0.011
GCGTGCTA | 0.197 ± 0.0073
GAATTATA | 0.128 ± 0.074
GGTTTGTA | -0.0081 ± 0.036
GAATCACA | -0.023 ± 0.11
CTAAATAA | 0.119 ± 0.1
ATGAATGG | 0.311 ± 0.023
GGTAAACA | 0.0182 ± 0.025
ACTTGGGG | 0.0672 ± 0.1
ACGCTACT | -0.103 ± 0.057
CTGAAGCC | -0.13 ± 0.039
ACGTGGAC | 0.331 ± 0.0084
CCTAAGCC | -0.125 ± 0.096
AATCATCT | -0.0255 ± 0.056
AGGTCTTG | -0.116 ± 0.084
